Results from PubChem BioAssay (Tox21).
Results filed as inconclusive are left out. Unmarked numbers belong to inactive results. The source made the active and inactive calls. Calls come from the whole dose curve; as a rule, active = well fitted cell-killing curve with a large enough effect in the repeat runs; inconclusive = weak or mixed curves, or effect the other way; inactive = flat fitted curve, though single readings scatter.
% is set by controls: 0 for no effect and ±100 for the full control effect.

Experiment: qHTS assay to identify small molecule agonists of the TGF-beta/Smad signaling pathway - cell viability counter screen (AID 1346829); note: top concentration of the series differs between compounds; nearly all actives have a fitted effect of over 45% in size
Conditions: SBE-bla HEK293T viability, CellTiter-Glo luminescence, 5 h; series mostly up to 76.8 µM
Description: National Center for Advancing Translational Sciences [NCATS]
NIH Chemical Genomics Center [NCGC]
U.S. Environmental Protection Agency [EPA]
National Institutes of Environmental Health Sciences [NIEHS]
National Toxicology Program [NTP]
U.S. Food and Drug Administration [FDA]
Transforming growth factor beta (TGF-beta) superfamily consists of a large number of structurally related dimeric proteins that act as hormones or local mediators in regulating a wide range of biological functions. This superfamily includes TGF-betas themselves, the bone morphogenetic proteins (BMPs) and the activins. These ligands induce oligomerization of serine/threonine receptor kinases and phosphorylate the cytoplasmic signaling molecules of Smad protein family. CellSensor SBE-bla HEK 293T cell line (Life Technologies, Carlsbad, CA), responsive to TGF-beta was used to screen Tox21 10K compound library for identification of agonists/antagonists of the Smad signaling pathway. This cell line contains a beta-lactamase reporter gene under control of the Smad binding element (SBE) stably integrated into HEK 293T cells. Also cytotoxicity of the compounds was tested in parallel by measuring the cell viability using CellTiter-Glo assay system in the same wells.
Tox21 Assay Protocol Summary:
SBE-bla HEK 293T cells were dispensed at 4,000/well in 6 uL of assay medium into black wall/clear-bottom 1536-well plates using a Multidrop Combi (ThermoFisher Scientific, Waltham, MA) dispenser. After the assay plates were incubated at 37 C and 5% CO2 for an overnight, 23 nL of compounds dissolved in DMSO, positive controls or DMSO only was transferred to the assay plate by a Pintool station (Kalypsys, San Diego, CA). The assay plates were incubated at 37 C and 5% CO2 for 5 hr. One uL of LiveBLAzer B/G FRET substrate (Life Technologies) was added using a Flying Reagent Dispenser (FRD, Aurora Discovery, San Diego, CA) and the plates were incubated at room temperature for 2 hr. Fluorescence intensity (405 nm excitation, 460 nm and 530 nm emissions) was measured using an Envision plate reader (PerkinElmer, Shelton, CT). For cytotoxicity read, 4 uL of CellTiter-Glo reagent (Promega Corporation, Madison, WI) was added to each well of the assay plates using FRD. After 30min incubation at room temperature, the luminescence intensity was measured using ViewLux plate reader (PerkinElmer).
With `CCCC(=O)C(C)=O` the outcome was “inactive”. In the case of `CN(C)C(=O)CNC(=O)Cc1ccccc1`, the outcome is reported as “inactive”. Compound `COC(=O)C1CC(=O)C(C(=O)OC)CC1=O` (stereo not given) has an activity change, negative = cytotoxicity of -0.722% [at 6.97 µM]. With `CNS(=O)(=O)CCc1ccc2[nH]cc(C3CCN(C)CC3)c2c1` the outcome was “inactive”. For `CCCCCCCCCC(C)=O`, the outcome was “inactive”. For `Oc1cn2c(n1)Nc1ccc(Cl)c(Cl)c1C2`, the activity change, negative = cytotoxicity was -0.153% [at 15.8 µM]. For `OCCCCC(O)CO` (stereo not given), the outcome was “inactive”. With `CC(=O)NCCCCCC(=O)O` the outcome was “inactive”. For `O=C(O)Cc1ccc(Cl)cc1Cl`, the outcome was “inactive”. For `C=Cc1ccccn1`, the outcome was “inactive”. In the case of `CC(=O)/C=C/C1C(C)=CCC(C)C1(C)C` (stereo not given), the outcome is reported as “inactive”. For `CC(C)=O`, the outcome was “inactive”. With `COc1cc(NS(=O)(=O)c2ccc(N)cc2)nc(OC)n1` the outcome was “inactive”. With `C=C(C)C(=O)OCCNC(C)(C)C` the outcome was “inactive”. In the case of `CCCCNc1ccc(C(=O)OCCN(C)C)cc1`, the outcome is reported as “inactive”. For `OCCN(CCO)c1cccc(Cl)c1`, the outcome was “inactive”. With `CNC(=O)[C@H]1O[C@@H](n2cnc3c(NCc4cc(Cl)ccc4OCc4cc(C)no4)ncnc32)[C@H](O)[C@@H]1N` the outcome was “inactive”. In the case of `O=S(=O)(O)CCN1CCN(CCO)CC1`, the outcome is reported as “inactive”. In the case of `CCN(CC)CC(=O)Nc1c(C)cccc1C`, the outcome is reported as “inactive”. For `O=C(Nc1ccc(Cl)c(Cl)c1)C1CC1`, the outcome was “inactive”. In the case of `CCCCNC1CC(C)(C)NC(C)(C)C1`, the outcome is reported as “inactive”. For `NCCN1CCOCC1`, the outcome was “inactive”. In the case of `CCCCCCCCCCl`, the outcome is reported as “inactive”. In the case of `O=C(O)Cc1cn(-c2ccccc2)nc1-c1ccc(Cl)cc1`, the outcome is reported as “inactive”. In the case of `Nc1nnc(-c2cccc(Cl)c2Cl)c(N)n1`, the outcome is reported as “inactive”. In the case of `CC(C)OC(=O)CCCCC(=O)OC(C)C`, the outcome is reported as “inactive”. In the case of `CC1(CO)CN(c2ccccc2)NC1=O` (stereo not given), the outcome is reported as “inactive”. With `CCCOC(=O)C(C)O` (stereo not given) the outcome was “inactive”. With `Cc1cccc(C)c1NC(=O)c1ccccc1C(=O)O` the outcome was “inactive”. For `CN(CCOc1ccc(NS(C)(=O)=O)cc1)CCc1ccc(NS(C)(=O)=O)cc1`, the outcome was “inactive”. With `C[C@@H](Oc1ccc(CNC(=O)c2cccnc2Oc2ccc3c(c2)OCO3)c(F)c1)C(=O)O` the outcome was “inactive”. With `O=C(CCNNC(=O)c1ccncc1)NCc1ccccc1` the outcome was “inactive”. With `CCCCCCCCSCC` the outcome was “inactive”. In the case of `O=C1c2cccc3c2[C@H](CCC3)CN1[C@@H]1CN2CCC1CC2`, the outcome is reported as “inactive”. In the case of `COc1ccc(Br)c(C)c1`, the outcome is reported as “inactive”. In the case of `CN(C)CCOCCO`, the outcome is reported as “inactive”. With `CCC(C)NC(N)=O` (stereo not given) the outcome was “inactive”. In the case of `Cc1cccc(OCC(O)CNC(C)(C)C)c1C` (stereo not given), the outcome is reported as “inactive”. Work on `Cc1nc2n(c(=O)c1CCN1CCC(c3noc4cc(F)ccc34)CC1)CCC[C@H]2O` yielded an activity change, negative = cytotoxicity of -1.25% [at 15.8 µM]. For `CC(C)C(=O)OCc1cccc(OC(=O)[C@@H]2N3C(=O)[C@@H](NC(=O)Cc4ccccc4)[C@H]3SC2(C)C)c1`, the outcome was “inactive”.
